Growth data for eight molecules are collected here from PubChem BioAssay (NCI).

Test systems include HCT-15 colon; HT29 colon; SNB-75 CNS; SNB-19 CNS; U251 CNS; PC-3 prostate; SK-MEL-5 melanoma; UACC-62 melanoma; LOX IMVI melanoma; SK-MEL-28 melanoma; SK-MEL-2 melanoma; EKVX NSCLC; UO-31 renal; TK-10 renal; ACHN renal; CAKI-1 renal; A498 renal; CCRF-CEM leukemia; MOLT-4 leukemia; SN12C renal.
Common to all, as to assay: NCI-60 one-dose screen, 48 h (100 = growth as untreated, 0 = no growth, -100 = all killed)
Holding throughout (conditions): 10 µM unless noted

This is part of a sample that, as a whole, favours compounds with a hit. Of some 83,000 tested, about 20% had one in any assay.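 Treatment: one concentration, 48 hours, 96-well format. Scoring: percent growth, with anything below 10 considered active.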 Unmarked numbers belong to inactive results. The source made the active and inactive calls.

As to `O=C(/C=C/c1ccccc1)c1ccc2ccccc2c1`, the growth is 48.5% in the assay with HCT-15 colon; 54.7% in the assay with HT29 colon; 107% in the assay with SNB-75 CNS; 99.3% in the assay with SNB-19 CNS; 93.2% in the assay on U251 CNS; 90.1% in the assay with PC-3 prostate. The growth in the assay with SK-MEL-5 melanoma was 92%; with UACC-62 melanoma it was 92.6%; in the assay on LOX IMVI melanoma, 89.3%; in the assay with SK-MEL-28 melanoma it was 108%; in the assay with SK-MEL-2 melanoma it was 98.4%; in the assay with EKVX NSCLC, 86.7%. Further, the growth in the assay on UO-31 renal was 73.9%; in the assay on TK-10 renal, 44.4%; in the assay on ACHN renal, 16.2%; in the assay with CAKI-1 renal, 83.9%; with A498 renal it was 93.5%; in the assay with CCRF-CEM leukemia, 23%. In addition, the growth with MOLT-4 leukemia was 74.5%.

In the case of `COc1ccc(-c2nc3sc4c(c3c(=O)[nH]2)CCCC4)c2ccccc12`, the growth is 6.37% (active) in the assay on HCT-15 colon; -0.244% (active) with HT29 colon; -25.5% (active) in the assay with SNB-75 CNS; 36% in the assay with SNB-19 CNS; 6.38% (active) in the assay with U251 CNS; 11.7% in the assay on PC-3 prostate. Further, the growth in the assay on SK-MEL-5 melanoma was 18.1%; in the assay with UACC-62 melanoma, 24.4%; in the assay with LOX IMVI melanoma, 26.9%; in the assay with SK-MEL-28 melanoma, -5.17% (active); in the assay with SK-MEL-2 melanoma, 29.4%; in the assay with SN12C renal, 36.2%. Also, the growth with UO-31 renal was 24.8%; with TK-10 renal it was 38.3%; in the assay on ACHN renal it was -32.5% (active); with CAKI-1 renal it was 9.7% (active); in the assay on A498 renal, -24.4% (active); in the assay with CCRF-CEM leukemia it was 12.5%. Besides, the growth in the assay with MOLT-4 leukemia was 14.2%.

For the molecule `CCOc1cccnc1/C=N/NC(N)=S`, the growth in the assay with HCT-15 colon was 40.2%; with HT29 colon, 56.7%; with SNB-75 CNS, 68.7%; in the assay with SNB-19 CNS, 69.4%; in the assay on U251 CNS it was 36.1%; with PC-3 prostate, 37.3%. Moreover, the growth was 55.4% in the assay on SK-MEL-5 melanoma; 50.6% in the assay on UACC-62 melanoma; 35.9% in the assay on LOX IMVI melanoma; 76.1% with SK-MEL-28 melanoma; 52.2% with SK-MEL-2 melanoma; 53.5% in the assay with SN12C renal. Further, the growth in the assay on UO-31 renal is 9.56% (active); with TK-10 renal, 66%; with ACHN renal it was 35.7%; in the assay with CAKI-1 renal, 29%; in the assay with A498 renal it was 3.97% (active); in the assay with CCRF-CEM leukemia it was 17.4%. The growth in the assay with MOLT-4 leukemia was 7.07% (active).

Turning to `NC(=S)N/N=C/C(=O)O`, the growth is 93.7% in the assay with HCT-15 colon; 80% in the assay with HT29 colon; 99.2% in the assay on SNB-75 CNS; 108% in the assay on SNB-19 CNS; 102% in the assay with U251 CNS; 70% with PC-3 prostate. The growth was 103% in the assay on SK-MEL-5 melanoma; 106% in the assay on UACC-62 melanoma; 93.3% with LOX IMVI melanoma; 111% in the assay on SK-MEL-28 melanoma; 85.3% with SK-MEL-2 melanoma; 90.4% with SN12C renal. For the same molecule, the growth in the assay on UO-31 renal is 38.8%; in the assay on TK-10 renal, 111%; in the assay on ACHN renal it was 91.2%; with CAKI-1 renal, 88.5%; in the assay on A498 renal, 80.3%; in the assay with CCRF-CEM leukemia, 24.3%. Further, in the assay on MOLT-4 leukemia, the growth was 44%.

`CSc1nc(N)c(CNC(C)c2ccccc2)c(=O)n1C` (stereo unspecified): the growth with HCT-15 colon was 104%; with HT29 colon, 105%; in the assay on SNB-75 CNS, 93.4%; in the assay with SNB-19 CNS it was 98.9%; with U251 CNS, 95%; in the assay on PC-3 prostate it was 101%. For the same molecule, the growth was 113% in the assay with SK-MEL-5 melanoma; 98.8% with UACC-62 melanoma; 92.3% with LOX IMVI melanoma; 109% in the assay with SK-MEL-28 melanoma; 98.9% in the assay on SK-MEL-2 melanoma; 100% in the assay with EKVX NSCLC. The growth in the assay on UO-31 renal was 80.5%; with TK-10 renal, 120%; with ACHN renal it was 97.9%; in the assay on CAKI-1 renal, 107%; in the assay with A498 renal it was 102%; in the assay on CCRF-CEM leukemia it was 106%. Moreover, in the assay on MOLT-4 leukemia, the growth is 93.1%.

For the molecule `COc1ccc(NC(=O)C(=O)c2c[nH]c3ccc(F)cc23)cc1`, the growth in the assay with HCT-15 colon was 99.2%; in the assay on HT29 colon it was 88.4%; in the assay with SNB-75 CNS it was 99.7%; with SNB-19 CNS, 104%; with U251 CNS it was 91%; in the assay with PC-3 prostate it was 91.5%. Further, the growth with SK-MEL-5 melanoma is 97.4%; with UACC-62 melanoma it was 99.3%; with LOX IMVI melanoma it was 105%; in the assay with SK-MEL-28 melanoma, 109%; with SK-MEL-2 melanoma, 106%; in the assay on SN12C renal it was 98.9%. Further, the growth is 96.4% with UO-31 renal; 132% with TK-10 renal; 93.8% in the assay on ACHN renal; 93.1% in the assay with CAKI-1 renal; 65.8% in the assay on A498 renal; 97.8% in the assay with CCRF-CEM leukemia. In the assay on MOLT-4 leukemia, the growth was 90.8%.

On to `CC(=O)c1cc2c(o1)C(=O)c1ccccc1C2=O`, for which the growth was -77% (active) in the assay with HCT-15 colon; -18.3% (active) in the assay on HT29 colon; -98.5% (active) with SNB-75 CNS; -90.8% (active) in the assay on SNB-19 CNS; -81.2% (active) in the assay with U251 CNS; -10.4% (active) in the assay on PC-3 prostate. In addition, the growth was -96.3% (active) with SK-MEL-5 melanoma; -82.7% (active) in the assay with UACC-62 melanoma; -59.3% (active) with LOX IMVI melanoma; -70.8% (active) with SK-MEL-28 melanoma; -69.4% (active) in the assay with SK-MEL-2 melanoma; -81% (active) with EKVX NSCLC. Besides, the growth in the assay on UO-31 renal is -98.1% (active); in the assay with TK-10 renal it was -96.4% (active); in the assay on ACHN renal, -98.3% (active); with CAKI-1 renal, -98.4% (active); with CCRF-CEM leukemia, -74.8% (active); with MOLT-4 leukemia, -43% (active).

Consider `Cc1csc(NC(=O)c2sc3nc(-c4cccs4)ccc3c2N)n1`, for which the growth was 102% in the assay on HCT-15 colon; 102% in the assay on HT29 colon; 102% in the assay on SNB-75 CNS; 112% in the assay with SNB-19 CNS; 91.3% in the assay on U251 CNS; 82.6% in the assay on PC-3 prostate. The growth is 92.2% in the assay with SK-MEL-5 melanoma; 98.2% in the assay on UACC-62 melanoma; 95.1% in the assay with LOX IMVI melanoma; 115% with SK-MEL-28 melanoma; 87.2% in the assay with SK-MEL-2 melanoma; 98% with SN12C renal. The growth is 88% with UO-31 renal; 118% in the assay with TK-10 renal; 110% with ACHN renal; 102% in the assay with CAKI-1 renal; 77.3% in the assay on A498 renal; 70.3% in the assay with CCRF-CEM leukemia. The growth in the assay on MOLT-4 leukemia is 57.6%.
